# Test results reported in the supplement of paper PMC8728848.
# The entries come from a sample that favours the strongest signals as a whole.
# B1: EfCBM33A (Enterococcus faecalis), Q838S1 (protein)
# chain: MKKSLLTIVLAFSFVLGGAALAPTVSEAHGYVASPGSRAFFGSSAGGNLNTNVGRAQWEPQSIEAPKNTFITGKLASAGVSGFEPLDEQTATRWHKTNITTGPLDITWNLTAQHRTASWDYYITKNGWNPNQPLDIKNFDKIASIDGKQEVPNKVVKQTINIPTDRKGYHVIYAVWGIGDTVNAFYQAIDVNIQ
# Experiments:
# Experiment in all cases: glycan array binding signal (z-score within array); higher = stronger binding
# Conditions in all cases: glycan notation: IUPAC condensed, linker removed
# [1] = target: GlcNAc(b1-3)[GlcNAc(b1-6)]GalNAc
# In short: (§1)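 Columns mapping to the same glycan were averaged after glycan names were converted to IUPAC-condensed notation. The data come from 3228 arrays in the Consortium for Functional Glycomics database, limited to those with an available protein sequence. Binding is reported as a within-array Z-score averaged across arrays of one protein sequence and across linkers.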
# [2] = target: GlcNAc(b1-4)GlcNAc(b1-4)GlcNAc(b1-4)GlcNAc(b1-4)GlcNAc(b1-4)GlcNAc
# In short: as §1
# Kdn(a2-6)Gal(b1-4)GlcNAc = target: Kdn(a2-6)Gal(b1-4)GlcNAc
# In short: as §1
# [3] = target: Man(a1-2)Man(a1-2)Man(a1-3)Man
# In short: as §1
# [4] = target: Man(a1-2)Man(a1-3)[Man(a1-2)Man(a1-6)]Man
# In short: as §1
# [5] = target: Man(a1-3)[Man(a1-6)]Man(a1-6)[Man(a1-3)]Man(b1-4)GlcNAc(b1-4)GlcNAc
# In short: as §1
# MurNAc(b1-4)GlcNAc = target: MurNAc(b1-4)GlcNAc
# In short: as §1
# [6] = target: Neu5Ac(a2-3)Gal(b1-4)GlcNAc(b1-2)Man(a1-3)[GlcNAc(b1-4)][Neu5Ac(a2-3)Gal(b1-4)GlcNAc(b1-2)Man(a1-6)]Man(b1-4)GlcNAc(b1-4)GlcNAc
# In short: as §1
# [7] = target: Neu5Ac(a2-3)Gal(b1-4)GlcNAc(b1-3)Gal(b1-4)GlcNAc
# In short: as §1
# [8] = target: Neu5Ac(a2-3)Gal(b1-4)GlcNAc(b1-3)Gal(b1-4)GlcNAc(b1-3)[Neu5Ac(a2-3)Gal(b1-4)GlcNAc(b1-3)Gal(b1-4)GlcNAc(b1-6)]GalNAc
# In short: as §1
# [9] = target: Neu5Ac(a2-3)Gal(b1-4)GlcNAc(b1-3)[Neu5Ac(a2-3)Gal(b1-4)GlcNAc(b1-6)]GalNAc
# In short: as §1
# [10] = target: Neu5Ac(a2-3)Gal(b1-4)[Fuc(a1-3)]GlcNAc(b1-3)GalNAc
# In short: as §1
# [11] = target: Neu5Ac(a2-6)Gal(b1-4)GlcNAc(b1-2)Man(a1-3)Man(b1-4)GlcNAc(b1-4)GlcNAc
# In short: as §1
# [12] = target: Neu5Ac(a2-6)Gal(b1-4)GlcNAc(b1-2)Man(a1-3)[Gal(b1-4)GlcNAc(b1-2)Man(a1-6)]Man(b1-4)GlcNAc(b1-4)GlcNAc
# In short: as §1
# [13] = target: Neu5Ac(a2-6)Gal(b1-4)GlcNAc(b1-2)[Neu5Ac(a2-6)Gal(b1-4)GlcNAc(b1-4)]Man(a1-3)[GlcNAc(b1-4)][Neu5Ac(a2-6)Gal(b1-4)GlcNAc(b1-2)[Neu5Ac(a2-6)Gal(b1-4)GlcNAc(b1-6)]Man(a1-6)]Man(b1-4)GlcNAc(b1-4)GlcNAc
# In short: as §1
# [14] = target: Neu5Ac(a2-6)Gal(b1-4)GlcNAc(b1-2)[Neu5Ac(a2-6)Gal(b1-4)GlcNAc(b1-6)]Man(a1-6)[Neu5Ac(a2-6)Gal(b1-4)GlcNAc(b1-2)Man(a1-3)][GlcNAc(b1-4)]Man(b1-4)GlcNAc(b1-4)GlcNAc
# In short: as §1
# [15] = target: Neu5Ac(a2-6)Gal(b1-4)GlcNAc(b1-3)Gal(b1-4)GlcNAc
# In short: as §1
# [16] = target: Neu5Ac(a2-6)Gal(b1-4)GlcNAc(b1-3)Gal(b1-4)GlcNAc(b1-3)[Neu5Ac(a2-6)Gal(b1-4)GlcNAc(b1-3)Gal(b1-4)GlcNAc(b1-6)]GalNAc
# In short: as §1
# [17] = target: Neu5Ac(a2-6)Gal(b1-4)GlcNAc(b1-6)[Gal(b1-3)GlcNAc(b1-3)]Gal(b1-4)Glc
# In short: as §1
# [18] = target: Neu5Ac(a2-8)Neu5Ac(a2-8)Neu5Ac
# In short: as §1
# [19] = target: Neu5Gc(a2-8)Neu5Gc(a2-6)Gal(b1-4)GlcNAc
# In short: as §1
binder,measurement,setting,value
B1,glycan array binding signal (z-score),[1],-0.941
same,glycan array binding signal (z-score),[2],0.083
same,glycan array binding signal (z-score),Kdn(a2-6)Gal(b1-4)GlcNAc,0.328
same,glycan array binding signal (z-score),[3],-0.162
same,glycan array binding signal (z-score),[4],0.783
same,glycan array binding signal (z-score),[5],0.455
same,glycan array binding signal (z-score),MurNAc(b1-4)GlcNAc,0.631
same,glycan array binding signal (z-score),[6],0.122
same,glycan array binding signal (z-score),[7],-0.177
same,glycan array binding signal (z-score),[8],7.32
same,glycan array binding signal (z-score),[9],3.14
same,glycan array binding signal (z-score),[10],2.79
same,glycan array binding signal (z-score),[11],2.04
same,glycan array binding signal (z-score),[12],0.519
same,glycan array binding signal (z-score),[13],2.16
same,glycan array binding signal (z-score),[14],0.103
same,glycan array binding signal (z-score),[15],2.76
same,glycan array binding signal (z-score),[16],0.687
same,glycan array binding signal (z-score),[17],-0.451
same,glycan array binding signal (z-score),[18],0.016
same,glycan array binding signal (z-score),[19],-0.736
